Screens from PubChem BioAssay.
CIT2 TOR yeast = yeast TOR pathway CIT2-GFP modulation | S. cerevisiae CIT2-GFP strain, flow cytometry, 3 h; 100 means same as DMSO wells | actives 0.065% (n = 320,000) | GFP response vs DMSO, % at 10 µM | AID 2029;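 active = GFP response relative to DMSO above a set limit, near the screen mean plus 3 SD, cut at about 150% in these data; inconclusive = Fewer than 70 cells measured for a yeast strain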;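 note: ratio of well median GFP fluorescence to mean of DMSO wells on the plate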
RPL19A TOR yeast = alters RPL19A-GFP fluorescence in TOR pathway yeast screen; S. cerevisiae RPL19A-GFP strain, flow cytometry, 3 h; hits give low values; percent response vs DMSO, % at 10 µM; actives 0.3% (n = 330,000); AID 2025;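 active = percent response vs DMSO below 50%; inconclusive = fewer than 70 events counted for the yeast strain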;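 note: median channel GFP fluorescence of the barcoded RPL19A-GFP strain; ratio of sample median GFP to plate DMSO average so 100% = DMSO; lower means less RPL19A-GFP as with rapamycin TOR inhibition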
AGP1-GFP MLPCN = yeast TOR pathway AGP1-GFP modulation; AID 2066; GFP response vs DMSO, % at 10 µM; actives 0.02% (n = 320,000); S. cerevisiae AGP1-GFP multiplex flow cytometry, 3 h; GFP as percent of DMSO wells;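 active = GFP response relative to DMSO above a set limit, near screen average plus 3 SD, cut at about 150% in these data; inconclusive = fewer than 70 cells counted for the yeast strain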;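 note: median GFP channel fluorescence of the gated AGP1 strain per well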
MEP2 TOR yeast = alters MEP2-GFP fluorescence in TOR pathway yeast screen; S. cerevisiae MEP2-GFP strain, flow cytometry GFP, 3 h; 100% = DMSO control level; actives 0.51% (n = 330,000); GFP response vs DMSO, % at 10 µM; AID 2016;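 active = GFP response versus DMSO above a set limit, roughly screen mean plus 3 SD, cut at about 180% in these data; inconclusive = fewer than 70 cells counted for a yeast strain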;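 note: median GFP fluorescence of the barcode-gated MEP2-GFP cells per well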
LAP4-GFP MLPCN = alters LAP4-GFP fluorescence in TOR pathway yeast screen; S. cerevisiae LAP4-GFP multiplex, flow cytometry GFP, 3 h; median GFP as percent of DMSO wells; GFP response vs DMSO, % at 10 µM; actives 0.34% (n = 320,000);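 active = GFP response vs DMSO above a set limit, about the screen mean plus 3 SD, cut at about 150% in these data; inconclusive = under 70 cell events counted for the yeast strain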
DSG3 Ab inh = blocks pemphigus antibody binding to human desmoglein-3. P32926. DSG3-coupled beads, scFv-anti-DSG3-GFP binding, flow cytometry; hits give low values. binding (percent of control), % at 10 µM. actives 0.48% (n = 310,000);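 active = binding more than 3 SD below its plate's average and above zero; inconclusive = below that plate limit but binding exactly zero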;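 note: hits lower antibody fragment binding to DSG3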
Target sequence (P32926 whole entry, looked up, the tested form may be a part): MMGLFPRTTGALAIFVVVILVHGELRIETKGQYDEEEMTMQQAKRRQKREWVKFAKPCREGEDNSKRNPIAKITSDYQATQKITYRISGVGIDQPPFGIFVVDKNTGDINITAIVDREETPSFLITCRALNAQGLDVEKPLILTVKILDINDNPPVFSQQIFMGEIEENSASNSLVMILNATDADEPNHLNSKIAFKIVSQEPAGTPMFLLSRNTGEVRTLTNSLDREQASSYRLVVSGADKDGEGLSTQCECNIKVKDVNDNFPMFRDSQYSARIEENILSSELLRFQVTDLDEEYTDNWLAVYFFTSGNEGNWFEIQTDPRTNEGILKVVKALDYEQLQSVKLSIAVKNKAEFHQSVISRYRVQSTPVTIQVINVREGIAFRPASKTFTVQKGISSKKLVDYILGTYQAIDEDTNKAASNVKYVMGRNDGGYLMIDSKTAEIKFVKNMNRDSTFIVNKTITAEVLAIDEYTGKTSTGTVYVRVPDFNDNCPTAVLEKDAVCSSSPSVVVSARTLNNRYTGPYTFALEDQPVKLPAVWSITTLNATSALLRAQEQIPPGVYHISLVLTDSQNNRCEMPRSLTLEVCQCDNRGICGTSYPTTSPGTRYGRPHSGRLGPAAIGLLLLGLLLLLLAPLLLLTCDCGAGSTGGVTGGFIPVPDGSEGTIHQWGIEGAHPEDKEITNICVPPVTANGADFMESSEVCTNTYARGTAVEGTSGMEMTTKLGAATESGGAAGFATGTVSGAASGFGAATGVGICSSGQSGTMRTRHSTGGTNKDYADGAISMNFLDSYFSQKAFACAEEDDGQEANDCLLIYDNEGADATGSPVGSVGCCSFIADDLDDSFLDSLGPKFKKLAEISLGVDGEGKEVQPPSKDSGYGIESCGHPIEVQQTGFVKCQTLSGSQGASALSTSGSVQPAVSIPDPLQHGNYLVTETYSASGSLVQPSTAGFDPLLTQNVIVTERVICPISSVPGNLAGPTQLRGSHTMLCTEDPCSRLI
Starred values were filed as active, the others as inactive; ? = inconclusive; nt = not tested or not shown; [ ] = remark or other dose. Compounds with a hit are over-represented: about 1.2% of the library has one in this group of screens.

SMILES	CIT2 TOR yeast	RPL19A TOR yeast	AGP1-GFP MLPCN	MEP2 TOR yeast	LAP4-GFP MLPCN	DSG3 Ab inh
COc1ccc(CCC(=O)NC2CCCc3ccccc32)cc1OC (configuration not stated)	?	28.5*[may fluoresce violet]	?	236.1*[may fluoresce violet]	70.6	115.4
CCCCN(CCCC)CCCOC(=O)c1ccc(N)cc1	86.6	79.8	90.7	93.0	183.4*	109.4
O=[N+]([O-])c1ccc(O)c2cccnc12	110.9	99.4	105.2	98.6	100.4	98.5
COc1ccc(CCN2C(=O)C=CC2=O)cc1OC	nt	nt	nt	nt	nt	89.6
NC(=O)c1ccsc1NC(=O)COC(=O)c1ccc(Cl)nc1	84.7	96.5	96.1	92.5	97.7	58.8*
COc1ccc2[nH]cc(CCNC(=O)CC[C@H]3O[C@@H](n4cc(C)c(=O)[nH]c4=O)C[C@@H]3O)c2c1	nt	nt	nt	nt	nt	94.6
CCOC(=O)CCC(NC(=O)c1ccc(NCN2C(=O)CCC2=O)cc1)C(=O)OCC (configuration not stated)	100.6	102.1	102.8	99.3	99.8	99.5
O=C(O)c1cnnc2ccccc12	nt	nt	nt	nt	nt	116.7
Fc1ccc(CSc2ccc(-c3ccc4c(c3)OCO4)nn2)cc1	101.4	109.5	103.1	107.5	104.9	nt
CCC(=O)c1ccc(CCCCCC(=O)O)s1	109.8	110.8	107.9	97.7	114.1	92.9
CCCCN(C(=O)CCC(=O)Nc1cc(C)on1)C(C(=O)NC1CCCC1)c1ccccc1OCC (configuration not stated)	?	69.6	?	419.6*[may fluoresce violet]	85.4	96.8
COc1ccc(NC(=O)Nc2c(O)ccc3ccccc23)cc1	?	21.9*[may fluoresce violet]	?	?	95.9	109.0
CCCC(c1nnnn1CCOC)N1CCN(Cc2ccccc2)CC1 (configuration not stated)	92.0	100.0	106.9	109.0	95.1	82.0
COc1ccc(Cl)cc1C(=O)C1CCCN(Cc2cnc(N3CCOCC3)s2)C1 (configuration not stated)	98.3	96.4	102.3	99.3	108.8	27.9*
C/C(Cl)=C/CN1C(=O)C2C3C=CC(C3)C2C1=O (configuration not stated)	?	24.9*[may fluoresce violet]	?	247.1*[may fluoresce violet]	110.2	109.1
COc1ccc(C2=CC3=C(Br)C(=O)C(C)(OC(=O)C4CCCC4)C(=O)C3=CO2)cc1 (configuration not stated)	?	38.6*[may fluoresce violet]	10.6	137.5	128.5	86.0
CCCc1cc(=O)oc2c(C)c(OCC(=O)N3C[C@H]4C[C@@H](C3)c3cccc(=O)n3C4)ccc12	95.4	99.1	98.3	98.0	103.9	nt
COC(=O)c1ccc(C2C(Oc3ccccc3)C(=O)N2CCc2ccc(F)cc2)cc1 (configuration not stated)	100.2	98.4	99.8	108.4	106.0	100.3
O=C(CNC(=S)N(Cc1ccccc1F)C1CCCCC1)NCCCN1CCOCC1	?	56.2	?	317.4*[may fluoresce violet]	86.0	100.5
Cn1c(SCc2cccc(Br)c2)nnc1-c1ccccn1	91.2	101.5	98.6	101.5	118.0	109.6
O=C(NC1CCC(CC2CCC(NC(=O)C(Cl)Cl)CC2)CC1)C(Cl)Cl (configuration not stated)	110.0	107.3	107.4	111.9	103.4	112.9
CC1=CC(=O)O[C@@H]1[C@@]1(C)C[C@H]2OC(=O)C[C@H]3[C@@H](C)C(=O)C(O)=C1[C@@]23CO	104.0	97.0	101.0	102.4	101.3	nt
COc1ccc(CN2C(=O)c3cccnc3C2=O)cc1S(=O)(=O)N1CCOc2ccccc21	?	45.1*[may fluoresce violet]	?	333.6*[may fluoresce violet]	110.0	94.1
Cc1cccn2c(=O)c3cc(C(=O)NCCC4=CCCCC4)n(C)c3nc12	?	30.2*[may fluoresce violet]	?	124.3	82.6	89.8
N#Cc1c(N)c(C(=O)c2ccc(Cl)cc2)n2c1CCC2	?	nt	?	248.4*[may fluoresce violet]	85.0	102.7
SMILES	CIT2 TOR yeast	RPL19A TOR yeast	AGP1-GFP MLPCN	MEP2 TOR yeast	LAP4-GFP MLPCN	DSG3 Ab inh
Cc1cc(C)cc(OCC(=O)OCc2nnc(-c3ccccc3)o2)c1	83.8	94.6	95.2	87.9	105.6	96.7
COc1ccccc1NC(=O)NCCc1ccccc1	100.2	106.5	91.7	101.0	70.8	110.8
Cc1cc(C)c2[nH]c(=O)c(CN(Cc3cccs3)C(=S)NCC3CCCO3)cc2c1 (configuration not stated)	98.7	107.5	99.3	99.6	90.5	84.9*
O=C(O)C1Nc2c(O)cccc2C2C=CCC12 (configuration not stated)	134.0	104.6	93.1	140.0	104.5	83.0*
CC(C)C(=O)Nc1nc(-c2ccc3c(c2)CCN3C(=O)C2CC2)cs1	?	21.9*[may fluoresce violet]	?	?	?	97.2
COc1ccc(-c2cn3ccc4ccccc4c3n2)cc1	106.0	101.2	97.0	104.4	105.9	86.3*
COCCNCC(O)CON=C1c2ccccc2-c2ccccc21 (configuration not stated)	?	48.2*[may fluoresce violet]	21.9	170.3	95.3	105.6
COc1cccc(C2C3=C(N=c4s/c(=C\c5ccccc5O)c(=O)n42)c2ccccc2CC3)c1OC (configuration not stated)	87.8	93.0	92.9	94.0	119.2	nt
CN(C(=O)c1cccc(NC(=O)Cc2cccc(NC(=O)C3CCN(C(=O)CCc4ccccc4)CC3)c2)c1)C1CC1	nt	nt	nt	nt	nt	104.5
O=C(Nc1nc(-c2ccccn2)cs1)c1ccc(-c2ccccc2F)o1	?	54.6	24.1	173.0	169.6*[may fluoresce violet]	97.9
Cc1noc(NC(=O)c2cccc(C(F)(F)F)c2)c1Cl	94.4	?	?	?	?	105.2
COc1ccc(-c2[nH]n(-c3ccc([N+](=O)[O-])cc3)c(=O)c2C=NCC2CCCO2)cc1 (configuration not stated)	99.8	94.1	96.5	98.1	95.2	96.5
CCN(CC(=O)Nc1ccccc1C(F)(F)F)C(=O)COc1cccc2c1OC(C)(C)C2	100.4	100.8	105.2	98.7	102.1	99.7
CCCCCCc1nc(C(N)=O)c2[nH]c(=O)n(-c3ccc(OCC)cc3)c2n1	104.0	96.1	96.6	104.0	120.3	99.2
O=C(Nc1ccc(Br)cc1)C1C2C=CC3(O2)C1C(=O)N(CCN1CCOCC1)C3C(=O)NC1CCCCC1 (configuration not stated)	?	56.9	25.1	437.9*[may fluoresce violet]	88.3	nt
COc1cc(C2N(Cc3ccccc3)CCN2Cc2ccccc2)ccc1OC(C)=O	?	42.5*[may fluoresce violet]	?	496.9*[may fluoresce violet]	84.1	128.8
O=C1C2C3C=CC(C3)C2S(=O)(=O)C2C3C=CC(C3)C12 (configuration not stated)	nt	nt	nt	nt	nt	99.8
O=[N+]([O-])c1ccccc1C1Nc2cccc3cccc(c23)N1	?	63.5	24.3	476.0*[may fluoresce violet]	103.3	107.0
COc1ccc(N2CCN(S(=O)(=O)c3ccc(Cl)c(C(F)(F)F)c3)CC2)cc1	97.2	98.8	97.5	92.7	94.0	96.9
C/C(=N\NC(=O)COc1ccccc1-c1ccccc1)c1ccccn1	104.6	90.1	94.6	93.5	170.9*	106.3
